# Values joined by “and” are separate entries in the source; they are usually repeats but may differ in a detail not shown here. Equal values may be shown once. Results filed as inconclusive are left out. A structure can be active in one record and inactive in another. Active and inactive are the calls of the source. Rule for the calls: active = hit-call score of the fitted dose curve at least 0.9, where 1 is the maximum; inconclusive = response in the unintended direction; inactive = score below 0.9.
# Molecular target: Cellular tumor antigen p53 (Homo sapiens) (UniProt P04637)
# Experiment: TOX21_p53_BLA_p5_ratio: Tox21 HCT-116 p53 Agonism Beta-lactamase Assay, Ratio, Phase 5 (AID 2283599)
# Procedure, shortened: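 HCT-116 cells carrying a p53-inducible beta-lactamase reporter were seeded at 4000 cells/well and dosed after 5 h with compound in DMSO (217-fold dilution). After 16 h at 37C, CCF4-AM substrate was added for 2 h, and the 460/530 nm emission ratio was scored as gain-of-signal versus DMSO.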
# Cellular tumor antigen p53 (Homo sapiens), sequence (P04637 whole entry, looked up): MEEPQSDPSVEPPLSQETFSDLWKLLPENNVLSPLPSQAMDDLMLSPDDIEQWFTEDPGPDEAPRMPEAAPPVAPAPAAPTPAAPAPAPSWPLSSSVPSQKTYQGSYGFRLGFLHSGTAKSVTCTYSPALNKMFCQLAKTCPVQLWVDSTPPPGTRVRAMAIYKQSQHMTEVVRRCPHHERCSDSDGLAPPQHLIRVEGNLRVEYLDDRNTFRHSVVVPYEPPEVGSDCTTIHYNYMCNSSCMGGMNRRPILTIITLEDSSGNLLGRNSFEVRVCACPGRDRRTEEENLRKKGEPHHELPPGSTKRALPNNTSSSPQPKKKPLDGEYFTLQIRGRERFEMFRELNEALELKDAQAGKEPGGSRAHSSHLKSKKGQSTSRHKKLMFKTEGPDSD
Structure (SMILES),outcome,AC50
CCOP(=O)(NC(C)C)Oc1ccc(SC)c(C)c1 (stereo not drawn),inactive,–
COc1cc(OC)nc(Sc2cccc(Cl)c2C(=O)O)n1,inactive,–
CCOP(=S)(OCC)Oc1ccc2c(C)c(Cl)c(=O)oc2c1,inactive,–
CC(=NC#N)N(C)Cc1ccc(Cl)nc1,inactive,–
CN(C)NC(=O)CCC(=O)O,inactive,–
FC(F)C(F)(F)OCC(Cn1cncn1)c1ccc(Cl)cc1Cl (stereo not drawn),inactive,–
CCc1cccc(C)c1N(C(=O)CCl)C(C)COC (stereo not drawn),inactive,–
COP(=O)(OC)C(O)C(Cl)(Cl)Cl (stereo not drawn),inactive,–
CC(C)=CC1C(C(=O)OCN2C(=O)C3=C(CCCC3)C2=O)C1(C)C (stereo not drawn),inactive,–
CC(C)N(C(=O)SCC(Cl)=C(Cl)Cl)C(C)C,inactive,–
CCCCOC(=O)c1ccccc1C(=O)O,inactive,–
CCC(=O)Nc1ccc(Cl)c(Cl)c1,inactive,–
S=C1NCCN1,inactive,–
CCOP(=S)(OCC)Oc1cc(C)nc(C(C)C)n1,–,41.7 µM (active)
CCCCSP(=O)(SCCCC)SCCCC,inactive,–
CCOP(=S)(OCC)SCCSCC,inactive,–
C#CCC1=C(C)C(OC(=O)C2C(C=C(C)C)C2(C)C)CC1=O (stereo not drawn),inactive,–

Structure (SMILES),outcome,AC50
CCOC(=O)CC(SP(=O)(OC)OC)C(=O)OCC (stereo not drawn),inactive,–
CON=C(C(=O)OC)c1ccccc1CON=C(C)c1cccc(C(F)(F)F)c1,–,2.24 µM (active)
CCOP(=S)(OCC)Oc1ccc([N+](=O)[O-])cc1,inactive,–
Cc1cc(C2CC2)nc(Nc2ccccc2)n1,inactive,–
C[Si](Cn1cncn1)(c1ccc(F)cc1)c1ccc(F)cc1,inactive,–
CCC(CC)Nc1c([N+](=O)[O-])cc(C)c(C)c1[N+](=O)[O-],inactive,–
O=c1ccc(=O)[nH][nH]1,inactive,–
CCCSP(=O)(OCC)Oc1ccc(Br)cc1Cl (stereo not drawn),inactive,–
CC1(C(=O)Nc2ccc(O)c(Cl)c2Cl)CCCCC1,inactive,–
CNC(=O)ON=C(SC)C(=O)N(C)C,inactive,–
Nc1nc(N)nc(NC2CC2)n1,inactive,–
CSC1=N[C@@](C)(c2ccccc2)C(=O)N1Nc1ccccc1,inactive,–
CC[C@H](C)[C@H]1O[C@]2(C=C[C@@H]1C)C[C@@H]1C[C@@H](C/C=C(\C)[C@@H](O[C@H]3C[C@H](OC)[C@@H](O[C@H]4C[C@H](OC)[C@@H](NC)[C@H](C)O4)[C@H](C)O3)[C@@H](C)/C=C/C=C3\CO[C@@H]4[C@H](O)C(C)=C[C@@H](C(=O)O1)[C@]34O)O2,–,56.9 µM (active)
N#CSCSC#N,–,18.8 µM (active) and 15.9 µM (active)
COP(=O)(NC(C)=O)SC (stereo not drawn),inactive,–
CCCOCC(=Nc1ccc(Cl)cc1C(F)(F)F)n1ccnc1,–,48.5 µM (active)
C#CC(C)(C)NC(=O)c1cc(Cl)cc(Cl)c1,inactive,–

# System: not listed separately
# Experiment: TOX21_p53_BLA_p5_viability: Viability Assessment in the Tox21 HCT-116 p53 Agonism Beta-lactamase Assay, Phase 5 (AID 2283600)
# Procedure, shortened: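 Luciferase-coupled ATP quantitation of cells treated for 16 h (37C, 5% CO2) with test chemicals delivered in DMSO via a 217-fold dilution; 4000 cells/well; reagent incubated 30 min at room temperature before luminescence reading.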
Structure (SMILES),outcome,AC50
CCOP(=O)(NC(C)C)Oc1ccc(SC)c(C)c1 (stereo not drawn),inactive,–
COc1cc(OC)nc(Sc2cccc(Cl)c2C(=O)O)n1,inactive,–
CCOP(=S)(OCC)Oc1ccc2c(C)c(Cl)c(=O)oc2c1,inactive,–
CC(=NC#N)N(C)Cc1ccc(Cl)nc1,inactive,–
CN(C)NC(=O)CCC(=O)O,inactive,–
FC(F)C(F)(F)OCC(Cn1cncn1)c1ccc(Cl)cc1Cl (stereo not drawn),inactive,–
CCc1cccc(C)c1N(C(=O)CCl)C(C)COC (stereo not drawn),inactive,–
COP(=O)(OC)C(O)C(Cl)(Cl)Cl (stereo not drawn),inactive,–
CC(C)=CC1C(C(=O)OCN2C(=O)C3=C(CCCC3)C2=O)C1(C)C (stereo not drawn),inactive,–
CC(C)N(C(=O)SCC(Cl)=C(Cl)Cl)C(C)C,inactive,–
CCCCOC(=O)c1ccccc1C(=O)O,inactive,–
CCC(=O)Nc1ccc(Cl)c(Cl)c1,inactive,–
COc1cccc(C(=O)NN(C(=O)c2cc(C)cc(C)c2)C(C)(C)C)c1C,inactive,–
S=C1NCCN1,inactive,–
CCOP(=S)(OCC)Oc1cc(C)nc(C(C)C)n1,inactive,36.1 µM (active)
CCCCSP(=O)(SCCCC)SCCCC,inactive,–
CCOP(=S)(OCC)SCCSCC,inactive,–

Structure (SMILES),outcome,AC50
C#CCC1=C(C)C(OC(=O)C2C(C=C(C)C)C2(C)C)CC1=O (stereo not drawn),inactive,–
CCOC(=O)CC(SP(=O)(OC)OC)C(=O)OCC (stereo not drawn),inactive,–
CON=C(C(=O)OC)c1ccccc1CON=C(C)c1cccc(C(F)(F)F)c1,inactive,–
Cc1cc(C2CC2)nc(Nc2ccccc2)n1,inactive,–
C[Si](Cn1cncn1)(c1ccc(F)cc1)c1ccc(F)cc1,inactive,–
CCC(CC)Nc1c([N+](=O)[O-])cc(C)c(C)c1[N+](=O)[O-],inactive,–
O=c1ccc(=O)[nH][nH]1,inactive,–
CCCSP(=O)(OCC)Oc1ccc(Br)cc1Cl (stereo not drawn),inactive,–
CC1(C(=O)Nc2ccc(O)c(Cl)c2Cl)CCCCC1,inactive,–
CNC(=O)ON=C(SC)C(=O)N(C)C,inactive,–
Nc1nc(N)nc(NC2CC2)n1,inactive,–
CSC1=N[C@@](C)(c2ccccc2)C(=O)N1Nc1ccccc1,inactive,–
CC[C@H](C)[C@H]1O[C@]2(C=C[C@@H]1C)C[C@@H]1C[C@@H](C/C=C(\C)[C@@H](O[C@H]3C[C@H](OC)[C@@H](O[C@H]4C[C@H](OC)[C@@H](NC)[C@H](C)O4)[C@H](C)O3)[C@@H](C)/C=C/C=C3\CO[C@@H]4[C@H](O)C(C)=C[C@@H](C(=O)O1)[C@]34O)O2,–,14.9 µM (active)
N#CSCSC#N,–,66.3 µM (active) and 68.4 µM (active)
CCCOCC(=Nc1ccc(Cl)cc1C(F)(F)F)n1ccnc1,–,31.2 µM (active)
C#CC(C)(C)NC(=O)c1cc(Cl)cc(Cl)c1,inactive,–

# Source: PubChem BioAssay (EPA / NIEHS)
